HTT ATP protect = protects HTT-Q103 PC12 cells, measured by ATP; PC12 HTT-Q103 induced, cytoprotection, ATP luminescence, 40 h; Potency, µM (series often up to 56.4 µM), for the others: cytoprotection (ATP increase), usual class: activators; hit rate 0.14% among 230,000; AID 1471; active means well fitted curve in the direction sought with a large enough effect; inconclusive means small, poorly fitted or top-dose-only effect, or another doubt; inactive means no such curve, though single readings can be large; an effect the other way counts as inactive or inconclusive; further: % of control where 0% means no effect; nearly all actives have a fitted effect of over 45% in size
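PC12 cells with ecdysone-inducible HTT exon 1 Q103-GFP, induced with 100 nM tebufenozide and co-treated with library compounds in a dose series (1536-well, 1500 cells/well). Cytoprotection read as ATP content by ATPlite luminescence.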
HttQ103 aggreg = reduces HttQ103-GFP aggregates in PC12 cells. Potency, µM (top dose mostly 46.1 µM), inactives show at the top dose activity change, negative = inhibition, usual class: inhibitors. PC12 HttQ103-GFP aggregates, Acumen cytometry, 40 h. hit rate 1.1% among 220,000; active means well fitted curve in the direction sought with a large enough effect; inconclusive means small, poorly fitted or top-dose-only effect, or another doubt; inactive means no such curve, though single readings can be large; an effect the other way counts as inactive or inconclusive; further: on the % scale 0 is the no-effect control and ±100 the full control effect; nearly all actives have a fitted effect of over 60% in size
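PC12 cells with ecdysone-inducible HTT exon1 Q103-GFP, induced by 100 nM tebufenozide, given compounds in a concentration series. GFP aggregates (1–25 um, 6 SD above background) counted in lysates by laser-scanning cytometry, 488 nm excitation.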
HPGD block = inhibitors of human 15-hydroxyprostaglandin dehydrogenase (HPGD) | P15428 | purified HPGD, NADH fluorescence kinetic, PGE2 substrate | Potency, µM, inactives show at the highest dose activity change, negative = inhibition, actives largely listed as inhibitors | hit rate 4.3% among 150,000; further: on the % scale 0 is the no-effect control and ±100 the full control effect
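NADH formation kinetics: reaction with 30 uM PGE2 and 1 mM NAD+ (final), 20 nM enzyme, Tris-HCl pH 8 with Tween 20, after 15 min compound preincubation at room temperature. Fluorescence change, last versus first of five reads.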
Lamin A splicing = LMNA splicing modulation. Potency, µM (top dose mostly 46.1 µM), for the others: at the highest dose ratio change, negative = inhibition, hits mostly inhibitors. HeLa LMNA splicing GFP/RFP minigene ratio, 48 h. AID 1487. hit rate 0.01% among 200,000; active means well fitted inhibition curve with a large enough effect in the signal ratio, with a control signal flat, not every such curve was filed as active; inconclusive means small, poorly fitted or top-dose-only effect, or effect the other way, or a change in a side signal; the % refers to the signal ratio; further: on the % scale 0 is the no-effect control and ±100 the full control effect
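Read-out is the ratio of GFP to DsRed2 object intensity, acquired by 488 nm laser-scanning cytometry on HeLa lamin A-EGFP minigene reporter cells. Compound incubation 48 hrs at 37 °C in Opti-MEM with 2% FBS; DMSO 0.5% final.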
ALDH1A1 inh = inhibitors of human aldehyde dehydrogenase 1A1. Purified ALDH1A1, NADH fluorescence, propionaldehyde substrate. Potency, µM (top dose mostly 75.3 µM), inactives show top-dose activity, negative = inhibition, actives largely listed as inhibitors. hit rate 7.3% among 220,000. AID 1030;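 further: plate controls were no enzyme wells and a reference inhibitor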
Target sequence (P00352 whole entry, looked up): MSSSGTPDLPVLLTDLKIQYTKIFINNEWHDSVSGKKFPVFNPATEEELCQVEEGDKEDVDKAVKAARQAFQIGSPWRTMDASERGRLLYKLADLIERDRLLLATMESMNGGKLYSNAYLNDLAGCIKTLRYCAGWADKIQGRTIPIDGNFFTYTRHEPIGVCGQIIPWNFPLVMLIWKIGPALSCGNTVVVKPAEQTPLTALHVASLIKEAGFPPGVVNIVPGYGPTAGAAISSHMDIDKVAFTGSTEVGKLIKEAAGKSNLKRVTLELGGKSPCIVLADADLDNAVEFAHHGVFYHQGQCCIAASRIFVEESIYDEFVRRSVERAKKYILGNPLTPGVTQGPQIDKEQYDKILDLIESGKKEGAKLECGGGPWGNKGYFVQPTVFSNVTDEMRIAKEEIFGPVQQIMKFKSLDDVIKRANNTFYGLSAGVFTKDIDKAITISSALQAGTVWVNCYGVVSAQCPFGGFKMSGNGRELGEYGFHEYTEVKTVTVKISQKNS
Active calls of the source: *; ! = a repeat was not active; [ ] = dose if it differs, or a comment. Compounds with a hit are over-represented: about 8.8% of the library has one in this group of screens. Unless noted, the call rests on the fitted dose curve; in most records, active means well fitted inhibition curve with a large enough effect (not every such curve was filed as active); inconclusive means small, poorly fitted or top-dose-only effect, or another doubt; inactive means no such curve, though single readings can be large or run the other way. Potency means the concentration at half of the fitted maximal effect.

For C=CCSC1=N/C(=C\C=C\c2ccco2)C(=O)S1 the results were HTT ATP protect 13%, HttQ103 aggreg 16%, HPGD block -23%, Lamin A splicing 2% and ALDH1A1 inh 20µM*.
Screening COC(=O)c1ccc(-c2ccco2)n1Cc1nc(-c2ccc(OC)c(OC)c2)oc1C returned HTT ATP protect -49%, HttQ103 aggreg -21%, HPGD block inconclusive, Lamin A splicing inconclusive and ALDH1A1 inh 7.9µM*.
Screening COc1ccccc1Cc1nc2ccccc2nc1SCC(=O)NCc1ccc(F)cc1 returned Lamin A splicing 14%[46 µM].
Screening N=c1ccn(Cc2c(Cl)cccc2Cl)cc1 returned HTT ATP protect 10%[10 µM] and HttQ103 aggreg -16%[9.22 µM].
For C(=N\N1CCN(c2ccccn2)CC1)/c1ccco1 the results were HTT ATP protect -11%[10 µM], HttQ103 aggreg -3% and ALDH1A1 inh 18µM*.
Screening CCOC(=O)CSc1nnc(SCCN2C(=O)c3ccccc3C2=O)s1 returned HTT ATP protect -12%, HttQ103 aggreg 3%, HPGD block -9%, Lamin A splicing 10% and ALDH1A1 inh 28µM*.
`CCn1c(SCC(=O)N/N=C(\C)c2ccncc2)nnc1-c1ccc(C)cc1` gave HTT ATP protect 8%[10 µM], HttQ103 aggreg 20%[9.22 µM] and ALDH1A1 inh 20µM*.
Screening O=C(COc1ccccc1)Nc1ccc(S(=O)(=O)N2CCCC2)cc1 returned HTT ATP protect -14%, HttQ103 aggreg -13%, HPGD block -7%, Lamin A splicing 4% and ALDH1A1 inh -6%.
Screening O=C1CCCC2=C1C(c1ccccc1)NC(=S)N2 (configuration not stated) returned HTT ATP protect -34%, HttQ103 aggreg 3% and ALDH1A1 inh inconclusive.
For CCOc1ccc(C(=O)COc2ccc(NC(C)=O)cc2)cc1 the results were HTT ATP protect -49%[10 µM], HttQ103 aggreg 16%, HPGD block -21%, Lamin A splicing -3% and ALDH1A1 inh 0%.
`CC(C)c1ncc([N+](=O)[O-])n1C` gave HTT ATP protect -9% and HttQ103 aggreg -22%.
CC(C)NS(=O)(=O)c1ccc(NC(=S)NC(=O)c2ccc(-c3ccccc3)cc2)cc1 was read as HTT ATP protect -21%, HttQ103 aggreg -14%, HPGD block -16%, Lamin A splicing 16% and ALDH1A1 inh 11µM*.
Cc1nn(C)c(C)c1C1C(C#N)=C(N)OC2=C1C(=O)CCC2 (configuration not stated) was read as HttQ103 aggreg 11%, HPGD block -9%, Lamin A splicing inconclusive and ALDH1A1 inh 20%.
For Cc1ccc(C(=O)CN2/C(=C(\O)c3ccccc3)C(=O)c3ccccc3S2(=O)=O)c(C)c1 the results were HTT ATP protect -8%, HttQ103 aggreg 14%, HPGD block -22%, Lamin A splicing inconclusive and ALDH1A1 inh 2.8µM*.
Screening COC(=O)c1ccc(CSc2nnc(-c3ccncc3)n2Cc2ccccc2)o1 returned HTT ATP protect -16%[0.074 µM], HttQ103 aggreg 16%, Lamin A splicing 0% and ALDH1A1 inh 25µM*.
Screening Cc1nc2cnc(Oc3cccc(Cl)c3)nc2n(CCc2ccccc2)c1=O returned HTT ATP protect -52%, HPGD block -12% and ALDH1A1 inh 6.3µM*.
For NC(=O)C1CCN(C2=C(Cl)C(=O)c3ccccc3C2=O)CC1 the results were HTT ATP protect 5%, HttQ103 aggreg 5%, HPGD block 14µM*, Lamin A splicing inconclusive and ALDH1A1 inh inconclusive.
Screening Cc1ccc(-n2ncc3c(NCc4ccccc4)ncnc32)cc1C returned Lamin A splicing -7%[46 µM].
Screening Cc1ccc(C(=O)NC(=S)Nc2ccccc2C(F)(F)F)cc1 returned HTT ATP protect -8%, HttQ103 aggreg -6%, Lamin A splicing inconclusive and ALDH1A1 inh 13µM*.
For CC(C(=O)OCC(=O)c1ccc([N+](=O)[O-])cc1)N1C(=O)C2C3CCC(C3)C2C1=O (configuration not stated) the results were HTT ATP protect -12%, HttQ103 aggreg -13% and ALDH1A1 inh 3.2µM*.
`N#C[C@@H]1[C@@H]2C(=O)N(c3ccc4c(c3)OCCO4)C(=O)[C@@H]2C2c3ccccc3C=CN21` (some centres not stated) gave HTT ATP protect 29%[10 µM], HttQ103 aggreg -5%, HPGD block inconclusive, Lamin A splicing -5% and ALDH1A1 inh inconclusive.

Source: PubChem BioAssay
